Source: PubChem BioAssay (National Center for Advancing Translational Sciences (NCATS))
Shown are actives, neighbours in structure and some others; about 3.7% of the full set was active somewhere.
RE007 growth inh – less growth of the S. pombe RE007 Vpr strain | S. pombe RE007 Vpr strain, BacTiter-Glo ATP luminescence, 24 h | Potency, µM (doses to about 92.2 µM), for the others: at the highest dose activity change, negative = less growth, actives largely listed as inhibitors | hit rate 0.21% among 360,000 | AID 651644; active = well fitted falling curve with a large enough effect; inconclusive = small, poorly fitted or top-dose-only effect; inactive = no such curve, though single readings can be large or run the other way; also: nearly all actives have a fitted effect of over 50% in size
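Fission yeast RE007 carrying one integrated HIV-1 vpr copy, seeded at OD 0.01 in PMG+AL medium with 23 nL pinned compound. Grown 24 h at 30 degrees; viability read by BacTiter-Glo luminescence after 5 min.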
FMDV antiviral – foot and mouth disease virus antiviral activity | Potency, µM (highest dose often 57.9 µM), without a hit: top-dose activity change, negative = inhibition, actives largely listed as inhibitors | hit rate 1.2% among 410,000 | FMDV antiviral cell-based qHTS; calls by dose curve; tested in HEK293T cells; also: read-out not given here; nearly all actives have a fitted effect of over 45% in size
TbPYK inhibitor – inhibitors of Trypanosoma brucei pyruvate kinase; TbPYK enzyme, Kinase-Glo Plus ATP luminescence, 45 min; AID 624173; hit rate 0.12% among 410,000; Q57TT1; Potency, µM (titrated, usually from 76.8 µM), without a hit: at the highest dose activity, negative = inhibition, most hits filed as inhibitors; also: nearly all actives have a fitted effect of over 50% in size
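Luminescent Kinase-Glo Plus end-point after 45 min room-temperature reaction of T. brucei pyruvate kinase started with 130 uM ADP (final). Buffer TEA 50 mM pH 7.2 with KCl, MgCl2, BSA, Tween-20; titration-based qHTS with fitted concentration-effect curves.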
Sm TGR block – S. mansoni TGR enzyme inhibition; Q962Y6; Potency, µM (series often up to 114 µM), inactives show at the highest dose activity change, negative = inhibition, usual class: inhibitors; purified TGR, DTNB reduction, TNB absorbance 405 nm; hit rate 3% among 360,000; also: nearly all actives have a fitted effect of over 60% in size
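TGR 20 nM + NADPH 100 uM (dispensed conc.), cpd preinc 15 min RT; start with NADPH (500 uM addition) then DTNB (15 mM addition). Kinetic TNB absorbance, 405 nm filter. Four-parameter Hill fit across titration.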
* = called active by the depositor; u = inconclusive; x = no result shown; [ ] = another dose, or the depositor's remark. Unless noted, calls follow the shape of the dose curve; as a rule, active = well fitted curve in the direction sought with a large enough effect; inconclusive = small, poorly fitted or top-dose-only effect, or another doubt; inactive = no such curve, though single readings can be large; an effect the other way counts as inactive or inconclusive. % is scaled to controls: 0 for no effect and ±100 for the full control effect; potency is read from the fitted curve at half-maximal effect.

SMILES	RE007 growth inh	FMDV antiviral	TbPYK inhibitor	Sm TGR block
Nc1nnc(SC2CC(=O)N(c3ccccc3)C2=O)s1 (centres undefined)	28µM*	-13%	-10%	2.5µM*
CCOc1ccc(C(=O)C(CCC(CN(C)C)C(=O)c2ccc(OCC)cc2)CN(C)C)cc1 (centres undefined)	29%	16µM*	0%	16µM*
COc1ccc(-c2cc(C(=O)NC(Cc3cc4ccccc4[nH]3)C(=O)O)c(C)o2)cc1OC (centres undefined)	20%	21%	-21%	u
Nc1nc(Nc2ccccc2)nc2ccccc12	u	-43%	-23%	2%
Cc1oc(-c2ccc3c(c2)OCCO3)cc1C(=O)NC(CCC(=O)O)C(=O)O (centres undefined)	4%	41%	-7%	-28%
COc1nc(Oc2ccc(C(=O)OCC(N)=O)cc2)nc(N(C)C)n1	-11%	x	-3%	0%
COc1ccc(C(=O)CSc2ccc(-c3ccco3)nn2)cc1	-16%	-11%	-21%	32µM*
CCOC(=O)[C@]12Cc3cc(OC)ccc3[C@H]1N(CCC(=O)OC)C(=O)c1cc(OC)ccc12	3%	20µM*	0%	x
CC(=O)Nc1ccc(NC2=C(Cl)C(=O)c3ccccc3C2=O)cc1	6%	28µM*	-16%	0.89µM*
COC(=O)C1=C(C)N=c2s/c(=C3\C(=O)Nc4ccccc43)c(=O)n2C1c1ccccc1 (centres undefined)	x	x	x	50µM*
CO[C@H]1[C@@H](OC(N)=O)[C@H](O)[C@@H](Oc2ccc3c(O)c(NC(=O)c4ccc(O)c(CC=C(C)C)c4)c(=O)oc3c2C)OC1(C)C	x	x	-5%[33.2 µM]	x
CCN(CC)CCNC(=O)c1ccc2c(c1)NC(=O)C(CS(=O)(=O)Cc1cccc(Br)c1)N2 (centres undefined)	x	-2%	3%	u
COc1ccc(S(=O)(=O)N2CCCCCC2)cc1NC(=O)CN1C(=O)NC(C)(c2ccccc2)C1=O (centres undefined)	-7%	-9%	0%	35µM*
O=C(c1ccoc1)N1CCN(c2cc(-c3ccccc3)nc3cc(-c4ccccc4)nn23)CC1	-24%	35µM*	3%	x
CCOc1ccccc1C(=O)NCC(c1ccc(N(C)C)cc1)N1CCc2ccccc21 (centres undefined)	x	-16%	-2%	9%
O=c1c2c3nc4ccccc4nc3n(/N=C/c3ccco3)c2ncn1CCC1=CCCCC1	-16%	x	-9%	13µM*
O=C(O)c1cccc(Cn2c(Cl)c(/C=N/NC(=O)c3ccco3)sc2=O)c1	-14%	6%	-13%	45µM*
CCOCCCn1c(SCC(=O)Nc2ccccc2OC)nc2ccccc2c1=O	-8%	u	-3%	-6%
CC(C)c1ccc(NC(=O)CSC2=Nc3ccccc3C3=NC(CC(=O)NCCc4ccccc4)C(=O)N23)cc1 (centres undefined)	x	-14%	-3%	0%
S=c1sc2c(N3CCN(Cc4ccccc4)CC3)ncnc2n1-c1ccccc1	0%	28µM*	1%	u
Cc1c(C(c2ccc(O)cc2)c2c(O)c3ccccc3oc2=O)c(=O)n(-c2ccccc2)n1C (centres undefined)	-15%	10%	-13%	14µM*
Cc1ccc(S(=O)(=O)NCCOC(=O)Nc2sc(=S)n(C)c2C)cc1	-1%	x	0%	11µM*
CCN(CC)S(=O)(=O)c1ccc(C)c(N=C=S)c1	26%	-3%	0%	40µM*
O=C(CSc1nc2ccccc2c(=O)n1Cc1ccccc1)NCc1ccco1	5%	-21%	-4%	-4%
COc1cc(C(=O)NCc2cccnc2)ccc1OCC(=O)Nc1cccc(C(F)(F)F)c1	7%	11µM*	4%	-4%
SMILES	RE007 growth inh	FMDV antiviral	TbPYK inhibitor	Sm TGR block
O=C(Cn1sc2ccccc2c1=O)Nc1ccc(Br)cc1	50%	-18%	7.9µM*	x
Cc1ccc(N(NC(=O)C(O)(c2ccccc2)c2ccccc2)C(=O)CCl)cc1	8%	8.9µM*	4%	6.3µM*
Cc1nn2c(=O)cc(COC(=O)COc3ccc(F)cc3)nc2s1	x	-23%	-3%	-5%
Cc1cc(C)cc(NC(=O)CCc2ccc(C)o2)c1	-8%	-20%	-7%	-15%
O=C(CN(Cc1cccs1)C(=O)CSc1nnc(COc2ccccc2)o1)NC1CCCCC1	17%	40µM*	21%	-17%
O=C(c1ccco1)N1CCC[C@@]2(CCN(c3cccc(-c4ccccc4)c3)C2)C1	x	-13%	8%	x
CN(CCc1ccccn1)C1CC(=O)N(c2ccc(Cl)cc2)C1=O (centres undefined)	3.2µM*	0%	1%	10µM*
CC(=O)Nc1ccc(NC(=O)CCc2ccc(C)o2)cc1	0%	2%	2%	-3%
COc1ccc(CCNC(=O)c2cnn(-c3nccc(-c4cccs4)n3)c2C)cc1OC	x	25%	x	x
CCOc1ccc2c(c1)sc1nc(=O)n(-c3ccc(Cl)c(Cl)c3)c(=O)n12	x	-11%	-3%	5%
O=C(c1ccccc1)N1CCN(C(=O)c2nn3c(C(F)(F)F)cc(-c4ccco4)nc3c2Br)CC1	5%	-4%	3%	40µM*
CCOC(=O)C(N)CSC1CC(=O)N(c2ccc(OCC)cc2)C1=O (centres undefined)	u	-11%	3%	45µM*
Cc1cc(C)nc(SCNC(=O)c2ccccc2)n1	0%	-16%	-17%	u
Cc1cc(C)cc(Cn2ncc(Cl)c(Cl)c2=O)c1	-27%	28µM*	-1%	2.8µM*
Cc1nn2c(-c3cccc(NC(=O)c4ccccc4)c3)nnc2c2ccccc12	x	1%	2%	2%
O=C(NCC1Cc2cccc(-c3nccs3)c2O1)c1ccnc(Cl)c1 (centres undefined)	x	10%	x	x
CC1CCC/C(=N\NS(=O)(=O)c2ccccc2)C1 (centres undefined)	11%	-6%	1%	u
CCCCn1c(-c2c(Cl)c(C)nn2C)n[nH]c1=S	16%	-15%	10µM*	1%
CCC(C)(C)n1nnnc1CN(Cc1cc2cc(OC)ccc2[nH]c1=O)C1CCCC1	-11%	x	-8%	6%
COc1cc(NC(=O)CN2c3ccccc3S(=O)(=O)c3ccccc32)cc(OC)c1	x	-13%	0%	3%
Cc1cccc(N2CCN(C(=O)CS(=O)(=O)c3cccc4nsnc34)CC2)c1C	x	-21%	-7%	-17%
CCSc1ncc(Cl)c(C(=O)Nc2ccccc2OC)n1	9%	-13%	3%	32%
CC(C)(CNC(=O)c1cnn(-c2ncc3c(n2)-c2ccccc2CC3)c1C1CC1)N1CCOCC1	x	-13%	x	x
CCOC(=O)[C@H]1[C@H]2COc3ccc(C)cc3[C@@H]2N2C(=O)CN(Cc3ccco3)C(=O)[C@@]12C	4%	-9%	-14%	14µM*
O=C(Nc1c(C(=O)N2CCN(c3ccccc3)CC2)oc2ccccc12)c1ccco1	x	14%	-1%	-1%
Cc1cc(C)c(NC(=O)COc2ccc3c(C)cc(=O)oc3c2)c(C)c1	x	9%	-13%	-14%
O=S(=O)(Nc1nc(-c2ccco2)c(-c2ccco2)s1)c1ccc(F)cc1F	-10%	-23%	-13%	x
Cc1sc2nc3c4ccccc4c(NCc4ccco4)nn3c(=O)c2c1C	0%	70%	-9%	50µM*
